In the library only some 3.6% were active in any assay of this set; here they are far more common.
FBPA Giardia inh – qHTS Assay for Inhibitors of Fructose-1,6-bisphosphate Aldolase from Giardia Lamblia; purified Giardia FBPA; Potency, µM (series often up to 59.6 µM), for inactives: top-dose activity, negative = inhibition, actives largely listed as inhibitors; hit rate 0.71% among 290,000; A8B2U2; further: nearly all actives have a fitted effect of over 55% in size
Target sequence (A8B2U2 whole entry, looked up): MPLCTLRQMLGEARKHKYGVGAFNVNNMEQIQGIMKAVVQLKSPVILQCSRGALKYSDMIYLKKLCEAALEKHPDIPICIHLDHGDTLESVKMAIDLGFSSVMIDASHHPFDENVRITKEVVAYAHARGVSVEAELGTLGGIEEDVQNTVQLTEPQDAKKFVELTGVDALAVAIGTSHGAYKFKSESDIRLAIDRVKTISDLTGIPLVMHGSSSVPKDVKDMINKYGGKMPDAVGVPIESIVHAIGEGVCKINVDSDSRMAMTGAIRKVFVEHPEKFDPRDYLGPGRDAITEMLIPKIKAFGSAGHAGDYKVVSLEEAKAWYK
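40 nM FBPA preincubated 10 min at RT with compound (up to 57.5 uM final), then substrate plus GAPDH/TPI/NAD/arsenate coupling and diaphorase/resazurin added. Fluorescence read after 20 min at RT, 525/598 nm.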
AmpC no deterg – qHTS Inhibitors of AmpC Beta-Lactamase (assay without detergent) | P00811 | AmpC nitrocefin hydrolysis, absorbance 480 nm, 0.0001% Triton | Potency, µM (series often up to 57.1 µM), for the others: at the highest dose activity change, negative = inhibition, most hits filed as inhibitors | hit rate 0.52% among 330,000 | AID 485341, 2010;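 further: plate controls were no compound for no effect and no enzyme for full effect; nearly all actives have a fitted effect of over 20% in size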
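AmpC (5.3 nM in the dispensed reagent) in 20 mM phosphate pH 7.0 with 0.01% (detergent screen) or 0.0001% Triton X-100 was preincubated with compounds for 15 min at room temperature. Nitrocefin was then added from an 800 uM solution, and hydrolysis was followed at 480 nm.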
Sm TGR block – qHTS Assay for the Inhibitors of Schistosoma Mansoni Peroxiredoxins; Schistosoma mansoni thioredoxin glutathione reductase (TGR), Q962Y6; Potency, µM (titrated, usually from 114 µM), inactives show at the highest dose activity change, negative = inhibition, most hits filed as inhibitors; hit rate 3% among 360,000; AID 485364, 2010; purified TGR, DTNB reduction, TNB absorbance 405 nm; further: nearly all actives have a fitted effect of over 60% in size
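First, TGR (20 nM dispensed) and NADPH were mixed with compound. Second, a 15 min room-temperature incubation followed. Third, further NADPH and then DTNB were added to start the reaction. Finally, TNB absorbance was monitored kinetically.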
AmpC inh detg – qHTS Inhibitors of AmpC Beta-Lactamase (assay with detergent) | Potency, µM (highest dose often 114 µM), without a hit: at the top dose activity change, negative = inhibition, hits mostly inhibitors | AmpC hydrolysis of nitrocefin, absorbance 480 nm, 0.01% Triton | hit rate 0.041% among 370,000 | AID 485294, 2010;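 further: 0% = no-compound wells and -100% = no-enzyme wells; nearly all actives have a fitted effect of over 25% in size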
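AmpC (5.3 nM in the dispensed reagent) in 20 mM phosphate pH 7.0 with 0.01% (detergent screen) or 0.0001% Triton X-100 was preincubated with compounds for 15 min at room temperature. Nitrocefin was then added from an 800 uM solution, and hydrolysis was followed at 480 nm.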
* = called active by the depositor; ? = inconclusive; . = no result shown. The call rests on the fitted dose curve; in most records, active means well fitted curve in the direction sought with a large enough effect; inconclusive means small, poorly fitted or top-dose-only effect, or another doubt; inactive means no such curve, though single readings can be large; an effect the other way counts as inactive or inconclusive. Unless noted, on the % scale 0 is the no-effect control and ±100 the full control effect; potency means the concentration at half of the fitted maximal effect.

SMILES	FBPA Giardia inh	AmpC no deterg	Sm TGR block	AmpC inh detg
COc1ccc2c(c1)c1ncn(Cc3ccc(F)cc3)c(=O)c1n2C	-1%	101%	0%	-6%
Nc1ccc(N2CCOCC2)c2nonc12	2.8µM*	-15%	?	-2%
COc1ccc(C(=O)NCC(=O)NC2=NCCS2)cc1	-3%	35µM*	8%	?
O=C(Nc1cccnc1Cl)c1ccc(Cl)cc1	-1%	-6%	-16%	0%
CC(=O)N(O)C/C=C/c1cccc(Oc2ccccc2)c1	-9%	.	.	.
Cc1cc(/C=C(\C#N)C(=O)NCCc2c[nH]c3ccccc23)c(C)n1C	-3%	25µM*	-4%	-6%
CCC(C(=O)NC(CC(=O)O)c1ccc(Cl)cc1)c1ccccc1 (stereo unspecified)	11%	-3%	3%	-7%
OCC[C@@H]1C[C@@H](O)[C@H](O)[C@]2(OCc3ccccc32)O1	4%	-26%	-1%	-13%
Clc1ccc(Cn2c(/C=C/c3ccco3)nc3ccccc32)cc1	-6%	-33%	28µM*	?
COC(=O)C1=C(C)NC(=O)NC1c1ccco1 (stereo unspecified)	1%	-15%	-11%	-15%
CCNC(=S)Nc1cc(OC)c(NC(=O)c2ccco2)cc1OC	-6%	-5%	?	-2%
CC1CCCCC12NC(=O)N(CC(=O)NC(=O)Nc1ccc3c(c1)OCCO3)C2=O (stereo unspecified)	1%	-2%	71µM*	-10%
Cc1nnc(N/N=C/c2ccccc2F)n1N	?	14%	-5%	-7%
Cc1ccnc(SC2CC(=O)N(c3ccc(F)cc3)C2=O)n1 (stereo unspecified)	-6%	-11%	?	-1%
CCOc1ccccc1NC(=O)CN1C=NS(=O)(=O)c2ccccc21	.	.	32%	8%
CCOC(=O)c1c(NC(=O)c2nc(S(C)(=O)=O)ncc2Cl)sc(C(C)=O)c1C	.	.	2.2µM*	2%
O=C(COC(=O)C1CC(=O)N(c2ccccc2)C1)c1ccccc1 (stereo unspecified)	5%	1.4µM*	6%	?
CC1=C(C(=O)OCC2CCCCC2)C(c2ccc(Cl)cc2Cl)CC(=O)N1 (stereo unspecified)	.	.	7%	-10%
Cc1ccc(S(=O)(=O)N2CCCC2)cc1[N+](=O)[O-]	3%	-26%	5%	-15%
O=C(O)c1ccc(S(=O)(=O)Nc2ccc3c(c2)OCCO3)cc1	16%	-16%	32µM*	2%
O=C(N/N=C/c1sc(=O)n(-c2ccccc2)c1Cl)c1ccccc1	-3%	-25%	?	-6%
COc1ccc(S(=O)(=O)NNC(=S)NCCc2ccccc2)c(OC)c1	.	-21%	5.6µM*	7%
CCCc1ccc(/C=C2\C(=O)c3ccccc3C(O)=C2C(=O)OCC)cc1	?	18µM*	8.9µM*	?
Cc1cc(C)c(S(=O)(=O)NCC23C=CC(O2)C2C(=O)N(c4ccccc4)C(=O)C23)c(C)c1 (stereo unspecified)	.	40%	4.5µM*	-15%
Cc1ccc(S(=O)(=O)c2nc(-c3ccccc3)oc2N2CCCCCC2)cc1	.	.	-21%	5%
CC(Sc1nnc(C2CC2)n1N)C(=O)NC1CCCCC1C (stereo unspecified)	.	-9%	3%	11%
COc1ccc(/C=N\NC(=O)c2cc(O)c(O)c(O)c2)cc1COc1ccc(C(=O)OCC(C)C)cc1	?	10µM*	-34%	3%
O=C(NCc1ccncc1)Nc1ccccc1F	3%	1%	.	2%
COCc1cc(C)nc2sc(C(=O)NCCO)c(-n3cccc3)c12	-2%	-11%	-6%	?

Source: PubChem (National Center for Advancing Translational Sciences (NCATS))
